Measurements taken from PubChem BioAssay (NCI).
About 83,000 compounds went through this panel and 20% of them were active in at least one assay; those are over-represented in the sample as a whole.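 Values shown are percent growth following 48 h exposure of cells in 96-well plates to a single concentration of compound; below 10 was considered active.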 Unmarked numbers belong to inactive results. Active and inactive are the calls of the source.

Tests used:
Experiment in all cases: NCI-60 one-dose screen, 48 h (100 = growth as untreated, 0 = no growth, -100 = all killed)
Conditions in all cases: 10 µM unless noted
[1] = tested on: SR leukemia
[2] = tested on: RPMI-8226 leukemia
[3] = tested on: OVCAR-8 ovarian
[4] = tested on: OVCAR-5 ovarian
[5] = tested on: OVCAR-4 ovarian
[6] = tested on: SK-OV-3 ovarian
[7] = tested on: IGROV1 ovarian
[8] = tested on: OVCAR-3 ovarian
[9] = tested on: HS 578T breast
[10] = tested on: NCI/ADR-RES ovarian

| SMILES | growth [1] | growth [2] | growth [3] | growth [4] | growth [5] | growth [6] | growth [7] | growth [8] | growth [9] | growth [10] |
| --- | --- | --- | --- | --- | --- | --- | --- | --- | --- | --- |
| CC[C@]12C=CCN3CC[C@]4(C(=C(C(=O)OC)C1)Nc1cc(OC)c([C@@H]5[C@H]6O[C@H]6[C@@]6(CC)CC(C(=O)OC)=C7Nc8cc(O)ccc8[C@@]78CCN5[C@@H]68)cc14)[C@@H]32 | -30.7% (active) | -5.84% (active) | 27.6% | -66.7% (active) | 14.6% | 40.2% | 1.62% (active) | -9.2% (active) | 23.7% | 6.92% (active) |
| O=C1Nc2cc(-c3ccc(NS(=O)(=O)c4ccc(-c5ccccc5)cc4)cc3)ccc2/C1=C/c1ccc[nH]1 | -33.1% (active) | 21.3% | 52.2% | 61.7% | 21.3% | 98.2% | 73% | -19.4% (active) | 59.4% | 62.9% |
| CN1CCc2c(sc3ncnc(N/N=C/c4cccc(Cl)c4Cl)c23)C1 | 8.87% (active) | -16% (active) | -38.6% (active) | 88% | -24.8% (active) | 90.6% | 10.6% | 25.1% | 38.2% | 49.4% |
| CCOc1ccccc1[C@H]1C(C(=O)c2ccc(Cl)cc2)C2(N[C@@H]1c1ccccc1)C(=O)Nc1ccc(Br)cc12 (stereo not given in full) | -45.6% (active) | 5.23% (active) | 12.1% | -20.8% (active) | 13.7% | 24.4% | 1% (active) | -4.84% (active) | -5.81% (active) | -46.7% (active) |
| O=C(Nc1ccc(-c2ccc3c(c2)NC(=O)/C3=C\c2ccc[nH]2)cc1)Nc1cccc(Cl)c1 | 6.39% (active) | 18.2% | -34.5% (active) | -68.3% (active) | 6.87% (active) | 3.23% (active) | -62.2% (active) | 2.44% (active) | 21.9% | -37.9% (active) |
| N#CC1=C(c2ccco2)Nc2c(c(-c3ccccc3)nn2-c2ccccc2)C12C(=O)Nc1ccc(Cl)cc12 (stereo not given) | -2.37% (active) | 49.8% | -29.1% (active) | 53.5% | 9.94% (active) | 55.3% | 39.2% | -27.2% (active) | -22.9% (active) | -3.42% (active) |
| CN(C)c1nc(NCCNS(=O)(=O)c2ccc(C(=O)/C=C/c3ccc(Cl)cc3)cc2)nc(N2CCOCC2)n1 | -12.8% (active) | -22.8% (active) | 12.8% | 55.4% | 60% | 73.9% | -71.2% (active) | -9.86% (active) | 62% | 25.5% |
| O=C1CCC(N2C(=O)c3cccc(NCCOCCOCCOCCC(=O)NCCCC(=O)NC(c4ccc5c(c4)OCO5)c4cc(Cl)c5cccnc5c4O)c3C2=O)C(=O)C1 (stereo not given) | 5.36% (active) | 16.1% | 32.7% | 63.8% | 60.2% | 51.1% | 15.8% | 10.9% | 64.6% | 92.4% |
| CN1C(=O)C(O)(CC(=O)c2cc3ccccc3oc2=O)c2ccccc21 (stereo not given) | 71.3% | 97.6% | 107% | 107% | 99.9% | 94.9% | 97.7% | 90.5% | 99% | 98.7% |
| COc1ccc2[nH]c(O)c(N=Nc3nc(-c4ccccc4)cs3)c2c1 | 27% | 58.6% | 6.68% (active) | 53.2% | -7.14% (active) | -17.4% (active) | 36.1% | -2.28% (active) | 41.6% | 3.46% (active) |
| Cc1nc2sccn2c1-c1nnc(SCC(C)C)o1 | 44.8% | 57.9% | 93.2% | 90.5% | 86% | 102% | 89.4% | 104% | 88.7% | 79% |
| N#Cc1c(-c2ccc(F)cc2)nc(SCc2ccc(F)cc2)nc1N1CCNCC1 | -2.24% (active) | -47.4% (active) | -84% (active) | 0.484% (active) | -8.59% (active) | 56.7% | -27.1% (active) | -35.1% (active) | -0.165% (active) | -39% (active) |
| Nc1nn2c(-c3cc4cc(Br)ccc4oc3=O)ccnc2c1N=Nc1ccccc1 | 1.69% (active) | 75.2% | -14.9% (active) | 16.8% | -5.33% (active) | -6.82% (active) | 13.1% | 27.1% | -20.7% (active) | -16.7% (active) |
